# Sampled rows, rich in hits. Any-hit rate of the full collection: about 4.3%.
# SW480 rereplic: A quantitative high throughput screen for small molecules that induce DNA re-replication in SW480 colon adenocarcinoma cells; SW480 DNA re-replication, Hoechst DNA content imaging, 48 h; Potency, µM (doses to about 46.1 µM), without a hit: top-dose re-replication activation, hits mostly activators; hit rate 1.8% among 340,000; note: potency is the fitted concentration of half-maximal effect; % of control where 0% means no effect; nearly all actives have a fitted effect of over 55% in size
#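 Quantitative HTS format with DMSO vehicle controls; 48 hr drug incubation at 37 C, then 40 min Hoechst staining and scanning imager measurement at 405 nm excitation.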
# MCF10A rereplic: A quantitative high throughput screen for small molecules that induce DNA re-replication in MCF 10a normal breast cells. MCF 10A DNA re-replication, Hoechst nuclear intensity, 48 h. Potency, µM (series often up to 46.1 µM), for the others: at the top dose activity, positive = re-replication, usual class: activators. hit rate 2.9% among 350,000; note: potency is the fitted concentration of half-maximal effect; % of control where 0% means no effect; nearly all actives have a fitted effect of over 50% in size
# uPA surface inh: qHTS for Inhibitors of Cell Surface uPA Generation | cell surface uPA generation assay, qHTS | Potency, µM (series often up to 38.3 µM), inactives show top-dose activity change, negative = inhibition, actives largely listed as inhibitors | hit rate 0.31% among 330,000; active = well fitted inhibition curve with a large enough effect; inconclusive = small, poorly fitted or top-dose-only effect; inactive = no such curve, though single readings can be large or run the other way; tested in mouse RAW 264.7 cells; note: potency is the fitted concentration of half-maximal effect; % is set by controls: 0 for no effect and ±100 for the full control effect; nearly all actives have a fitted effect of over 55% in size
# Giardia kill: Small Molecules that selectively kill Giardia lamblia: qHTS; AID 540267, 2011; hit rate 0.15% among 340,000; Giardia lamblia trophozoite viability; activity change, % at 7.66 µM, hits read low; in the data active = activity change below about -80%; inconclusive = between about -30% and that limit;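 note: parasites exposed to compound for two days anaerobically before the ATP read; % is set by controls: 0 for no effect and ±100 for the full control effect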
#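 Luminescent ATP signal served as the viability read-out, measured 15-30 min after adding ATP detection reagent to trophozoites that had been incubated with compounds for 48 hrs at 37 deg C anaerobically at 100 cells/well.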
# * hit, by the source's call; ? = inconclusive; / = not tested or not shown; [ ] = remark or other dose. Unless noted, calls come from the whole dose curve; as a rule, active = well fitted activation curve with a large enough effect; inconclusive = small, poorly fitted or top-dose-only effect; inactive = no such curve, though single readings can be large or run the other way.
SMILES,SW480 rereplic,MCF10A rereplic,uPA surface inh,Giardia kill
O=C(NNS(=O)(=O)c1ccccc1[N+](=O)[O-])c1cccc(Br)c1,-9.9%,-0.8%,-2.2%,0.2
CCS(=O)(=O)c1nc(S(=O)(=O)c2ccc(C)cc2)c(NCC(C)C)s1,/,/,/,-4.2
CCN(CC)CCCN(Cc1cc2cc(OC)ccc2[nH]c1=O)C(=O)Nc1ccc(F)cc1,?,2.91µM*,1.7%,-21.9
C=CCSC1=N/C(=C\c2cccnc2)C(=O)N1c1ccc(OC)cc1,1.6%,-69.8%,1.9%,-1.2
O=C(NCCc1ccccc1)C(c1cccs1)N(C(=O)c1csnn1)C1CC1 (stereo unspecified),10.0%,-4.6%,3.0%,17.6
COC(=O)[C@@H]1C[C@]2(OC(=O)c3ccccc3)C=CC(=O)C[C@@H]2N1C(=O)OCc1ccccc1,20.6µM*,16.4µM*,3.16µM*,7.5
CCOc1ccc2nc(N/C(N)=N/C(=S)Nc3ccc(OC)cc3)nc(C)c2c1,9.7%,?,-5.7%,-9.1
CC(Nc1cccc([N+](=O)[O-])c1)C(=O)Nc1ccc(S(=O)(=O)N2CCCC2)cc1 (stereo unspecified),0.1%,-0.9%,-19.2%,-2.2
O=C(Nc1ccc(Br)cn1)c1cccc(-c2cc3ccccc3oc2=O)c1,?,18.4µM*,5.4%,7.6
CCc1ccc(NC(=S)/N=C(\N)Nc2nc(C)c3cc(CC)ccc3n2)cc1,4.61µM*,?,-16.8%,-12.6
CC(C)C(Cl)=NOC(=O)Nc1ccc(F)cc1,?,3.26µM*,-11.7%,-18.3
O=C(CCS(=O)(=O)c1ccccc1)N(CCCN1CCOCC1)c1nc2ccc(F)cc2s1,-14.0%,18.4µM*,?,-1.4
CCCN(CC(=O)Nc1ccc(Cl)cc1Cl)C(=O)/C=C/c1ccco1,-3.7%,9.2µM*,-16.6%,-2.8
CN1C=CC(=O)[C@@H](OC(=O)Nc2ccc(Br)cc2)[C@H]1c1ccccc1Br,?,13.3%,?,-22.7
Cc1nn(Cc2ccccc2)c(C)c1NC(=O)c1cc2nc(-c3ccco3)cc(C(F)(F)F)n2n1,-0.3%,22.8%,-0.9%,29.9
COc1ccccc1C1C([N+](=O)[O-])=CC([N+](=O)[O-])=CN1C (stereo unspecified),?,-8.5%,-9.4%,-82.7*
COc1ccc(-c2nc(CN3CCC(C(=O)N4CCOCC4)CC3)c(C)o2)cc1C,10.3µM*,-0.5%,0.3%,-4.4
Cc1oc(=O)c(NC(=O)c2ccccc2)cc1C(=O)c1ccccc1,20.6µM*,23.1µM*,-14.5%,-8.7
Cc1cccc(Nc2nc(-c3ccc4c(c3)OCCO4)cs2)c1,7.31µM*,14.1µM*,-4.6%,-3.8
O=C(OCC(=O)N1CCc2ccccc21)c1c2c(nc3ccccc13)CCCCC2,-2.7%,10.3µM*,-6.0%,-3.0
CCc1ccc(-c2cc(C(F)(F)F)n3nc(C(=O)Nc4c(C)nn(Cc5ccccc5Cl)c4C)cc3n2)s1,10.3µM*,3.26µM*,13.9%,-4.5
Cc1ccc(S(=O)(=O)N2CCN(C(=O)c3cccs3)CC2)c(C)c1,4.11µM*,2.8%,1.1%,-6.8
CC(=O)c1cc(C(=O)N2CCc3c([nH]c4ccccc34)C2C2CCCCC2)[nH]n1 (stereo unspecified),11.2%,1.46µM*,0.1%,-15.8
O=C1/C(=C\c2ccc3c(c2)OCO3)CCC/C1=C/c1ccc2c(c1)OCO2,-2.3%,11.6µM*,-0.3%,-5.7
COc1ccc(N2CC(C(=O)N/N=C/c3ccc(C)cc3)CC2=O)cc1 (stereo unspecified),5.17µM*,2.31µM*,-14.3%,-10.3
SMILES,SW480 rereplic,MCF10A rereplic,uPA surface inh,Giardia kill
CC(C)NC(=O)Nc1ccc2c(c1)C(=O)N([C@H](C)CO)C[C@H](C)[C@@H](CN(C)C(=O)NC(C)C)O2,6.7%[9.22 µM],19.3%,13.0%,-15.3
CC(NNC(=O)c1ccccc1)c1ccccc1 (stereo unspecified),0.5%,-3.5%,/,/
COc1cccc2cc(C(=O)N(Cc3cccs3)Cc3cccs3)c(=O)oc12,/,/,/,22.9
Cc1cc(-c2nc3ncccc3o2)ccc1NC(=O)c1ccc([N+](=O)[O-])o1,-13.1%,?,0.2%,-7.2
Cc1ccc(NS(=O)(=O)c2ccc(C3CCCCC3)cc2)cc1,-4.1%,23.1µM*,3.8%,-6.8
O=C(NC(=S)Nc1ccccc1N1CCCCC1)c1ccc(-c2cccc([N+](=O)[O-])c2)o1,-29.9%,3.5%,3.8%,3.8
O=C(c1ccc(-c2nc3ccccc3s2)s1)N1CCOCC1,2.5%,?,?,-83.9*
Cc1csc(NC(=O)C2CC(=O)N(c3ccc4c(c3)OCCO4)C2)n1 (stereo unspecified),-22.1%,-5.2%,9.5%,1.5
O=CNc1c(Br)cc2c(c1Br)Cc1cc(Br)ccc1-2,-1.2%,6.0%,0.1%,5.3
O=C(NNC(=O)c1ccc([N+](=O)[O-])o1)c1ccccc1,?,?,-8.1%,-97.8*
O=C1C(=O)N(CCS(=O)(=O)c2ccccc2)c2ccc(Cl)cc21,?,?,?,-13.5
NC(=O)c1nsc(C(=O)N(c2ccc(Cl)cc2)C(C(=O)NCC2CCCO2)c2cccs2)c1N (stereo unspecified),?,7.9%,-1.3%,-15.8
O=C(CCN1CCN(C(=O)c2ccccc2)CC1)c1ccc(Br)cc1,?,16.4µM*,-6.7%,-1.6
CCOC(=O)C(=CNc1ccccc1Cl)C(=O)OCC,-2.9%,1.2%,9.6%,23.2
Cc1cccc(S(=O)(=O)Nc2ccc(-c3nc4ccc(C)cc4s3)cc2)c1,?,18.4µM*,3.9%,22.4
Cc1ccc(/C=N/Nc2ccnc3cc(Cl)ccc23)c(C)c1,?,?,-28.2%,-87.9*
COc1ccccc1C(=O)NCC(=O)N/N=C(\C)Cc1ccccc1,3.1%,-0.5%,-2.2%,6.4
COC(=O)c1sc2ccccc2c1NC(=O)c1ccc(S(=O)(=O)N2CC(C)CC(C)C2)cc1 (stereo unspecified),-13.0%,2.9%,1.9%,-21.0
COC(=O)c1sc(S(=O)(=O)N2CCN(c3ccccc3F)CC2)c(C(=O)OC)c1C,3.2%,1.7%,-3.7%,-8.2
O=C(CCc1ccccc1)NC(NC(=S)Nc1ccc(Br)cc1)C(Cl)(Cl)Cl (stereo unspecified),-2.1%,-3.8%,-7.3%,9.1
N#CC(C#N)=C(Nc1ccc(F)cc1)SCc1cccc(F)c1,-31.9%,23.1µM*,-9.5%,67.3
Cc1nnc(C)c2c(C)n(-c3ccccc3N)c(C)c12,20.6µM*,1.5%,11.2%,12.0
COc1ccccc1C(=O)Nc1ccc2c(c1)nc(CCNC(C)=O)n2C,-11.9%,-3.6%,/,0.7
CCc1ccc2[nH]c(=O)c(CN(Cc3ccco3)Cc3nnnn3Cc3ccco3)cc2c1,/,/,/,-27.9
CCCN1CNc2c(c(=O)[nH]c(=S)n2CCc2cccc(C)c2C)C1,/,/,/,-10.0
Cn1nc(C(=O)NNC(=O)c2ccccc2Br)c2ccccc2c1=O,-5.2%,-5.4%,-2.8%,-0.2
N#Cc1ccccc1NC(=O)C1SC(=Nc2ccccc2)C(C(=O)Nc2ccc(Cl)cc2)=C1N (stereo unspecified),1.7%,?,5.3%,-7.3
CCOC(=O)c1c(C)nc(C)c(C(=O)OCC)c1-c1ccc(O)c(OC)c1,3.66µM*,?,0.6%,-8.0
